From PubChem BioAssay AID1159580 (chemical genetic matrix, 2015)
Where “and” joins values, the source holds several entries; their conditions need not be identical. Equal values may be shown once. The whole screen tested about 5,500 compounds, of which about 2,000 (36%) were called active. Roughly 18% stayed inconclusive and do not appear here. Cut-off read from the data, not from the text of the source: active = normalized growth mostly below about 0.91 (no sharp cut-off); inconclusive = no clear call, values can overlap the other calls; inactive = mostly above about 0.92. This is one part of the list.

Assay: chemical genetic growth profiling, strain panel (AID 1159580);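 note: tested at 20 µM; growth read once vehicle control cultures reached saturation at 30 °C; 1 = growth at the plate median or of vehicle wells; lower values mean less growth of the strain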
Details: S. cerevisiae deletion strains, growth OD

Measured: normalized growth

CCOC(=O)NNc1nncc2ccccc12
inactive: locus YAL013W, strain DEP1, stronger effect = lower value 0.992 | locus YAL021C, strain ccr4, stronger effect = lower value 1 | locus YAL026C, strain drs2, stronger effect = lower value 1.03 | locus YAL030W, strain snc1, stronger effect = lower value 1.02 | locus YBL061C, strain skt5, stronger effect = lower value 1.01 | locus YBR009C, strain hhf1, stronger effect = lower value 0.973 | locus YBR021W, strain FUR4, stronger effect = lower value 0.964 | locus YBR023C, strain chs3, stronger effect = lower value 1.02 | locus YBR171W, strain sec66, stronger effect = lower value 1.01 | locus YBR229C, strain ROT2, stronger effect = lower value 0.991 | locus YBR231C, strain swc5, stronger effect = lower value 0.993 | locus YBR279W, strain paf1, stronger effect = lower value 1.02 | locus YCL011C, strain gbp2, stronger effect = lower value 1.04 | locus YCL016C, strain dcc1, stronger effect = lower value 1.03 | locus YCL029C, strain bik1, stronger effect = lower value 0.97 | locus YCL061C, strain MRC1, stronger effect = lower value 0.994 | locus YCL069W, strain vba3, stronger effect = lower value 1.02 | locus YCR088W, strain abp1, stronger effect = lower value 1.01 | locus YDL005C, strain med2, stronger effect = lower value 1.03 | locus YDL035C, strain GPR1, stronger effect = lower value 0.978 | locus YDL040C, strain nat1, stronger effect = lower value 0.996 | locus YDL074C, strain BRE1, stronger effect = lower value 1.01 | locus YDL101C, strain DUN1, stronger effect = lower value 0.991 | locus YDL134C, strain PPH21, stronger effect = lower value 0.979 | locus YDL185W, strain tfp1, stronger effect = lower value 0.983 | locus YDL192W, strain arf1, stronger effect = lower value 0.98 | locus YDR001C, strain nth1, stronger effect = lower value 1.01 | locus YDR069C, strain doa4, stronger effect = lower value 0.985 | locus YDR101C, strain arx1, stronger effect = lower value 0.993 | locus YDR137W, strain rgp1, stronger effect = lower value 1.03 | locus YDR150W, strain NUM1, stronger effect = lower value 1 | locus YDR159W, strain sac3, stronger effect = lower value 0.94 | locus YDR162C, strain NBP2, stronger effect = lower value 0.987 | locus YDR195W, strain ref2 0.981 | locus YDR297W, strain sur2, stronger effect = lower value 1 | locus YDR318W, strain mcm21, stronger effect = lower value 0.974 | locus YDR334W, strain swr1, stronger effect = lower value 1.03 | locus YDR335W, strain msn5, stronger effect = lower value 1.01 | locus YDR388W, stronger effect = lower value 0.973 | locus YDR392W, strain spt3, stronger effect = lower value 0.998 | locus YDR502C, strain sam2, stronger effect = lower value 0.969 | locus YEL003W, strain gim4, stronger effect = lower value 0.998 | locus YEL037C, strain rad23, stronger effect = lower value 1.02 | locus YEL061C, strain CIN8 (second series), stronger effect = lower value 1 | locus YEL061C, strain CIN8, stronger effect = lower value 1 | locus YER015W, strain faa2, stronger effect = lower value 1.01 | locus YER016W, strain bim1, stronger effect = lower value 1.02 | locus YER110C, stronger effect = lower value 0.972 | locus YER111C, strain swi4, stronger effect = lower value 1.01 | locus YER155C, strain BEM2 (second series), stronger effect = lower value 1 | locus YER155C, strain BEM2, stronger effect = lower value 0.99 | locus YER167W, strain BCK2, stronger effect = lower value 0.989 | locus YFR010W, strain ubp6, stronger effect = lower value 0.979 | locus YGL078C, strain dbp3, stronger effect = lower value 0.98 | locus YGL086W, strain mad1, stronger effect = lower value 0.995 | locus YGL167C, strain pmr1, stronger effect = lower value 1 | locus YGL173C, strain kem1, stronger effect = lower value 0.972 | locus YGL227W, strain vid30, stronger effect = lower value 1.02 | locus YGL240W, strain doc1, stronger effect = lower value 0.998 | locus YGL248W, strain PDE1, stronger effect = lower value 1 | locus YGL253W, strain hxk2, stronger effect = lower value 1.02 | locus YGR135W, strain pre9, stronger effect = lower value 0.97 | locus YGR229C, strain SMI1, stronger effect = lower value 0.984 | locus YGR252W, strain gcn5, stronger effect = lower value 0.962 | locus YHR013C, strain ard1, stronger effect = lower value 1.02 | locus YHR027C, strain rpn1, stronger effect = lower value 0.993 | locus YHR030C, strain SLT2, stronger effect = lower value 0.99 and 0.966 | locus YHR079C, strain IRE1 (second series), stronger effect = lower value 0.983 | locus YHR079C, strain IRE1, stronger effect = lower value 0.982 | locus YHR094C, strain hxt1, stronger effect = lower value 0.973 | locus YHR129C, strain ARP1, stronger effect = lower value 0.999 | locus YHR142W, strain chs7, stronger effect = lower value 1.04 | locus YHR200W, strain rpn10, stronger effect = lower value 0.981 | locus YIL066C, strain RNR3, stronger effect = lower value 0.987 | locus YIL073C, strain SPO22, stronger effect = lower value 0.913 | locus YIL125W, strain kgd1, stronger effect = lower value 0.987 | locus YIR030C, strain dcg1, stronger effect = lower value 0.977 | locus YJL092W, strain hpr5, stronger effect = lower value 1.01 | locus YJL095W, strain BCK1 (second series), stronger effect = lower value 1.02 | locus YJL095W, strain BCK1, stronger effect = lower value 1.04 and 0.976 | locus YJL115W, strain asf1, stronger effect = lower value 1.03 | locus YJL129C, strain trk1, stronger effect = lower value 1.02 | locus YJL134W, strain LCB3, stronger effect = lower value 0.994 | locus YJL154C, strain vps35, stronger effect = lower value 1.01 | locus YJL164C, strain tpk1, stronger effect = lower value 0.993 | locus YJL166W, strain qcr8, stronger effect = lower value 0.983 | locus YJL168C, strain set2, stronger effect = lower value 0.981 | locus YJL187C, strain SWE1 (second series), stronger effect = lower value 1 | locus YJL187C, strain SWE1, stronger effect = lower value 1.02 | locus YJR043C, strain POL32, stronger effect = lower value 0.952
